Source: publication PMC5540273 (PLoS ONE, 2017)

System: ROCK2
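Also: kd values determined as follow-up on hits from a single-replicate KINOMEscan panel screen.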

Compound | Kd
CSc1nn2c(=O)cc(N3CCOCC3)nc2n1Cc1cccc(C(F)(F)F)c1C [GSK2363608] | 82 nM
CC1=C(C(=O)Nc2cc3cn[nH]c3cc2F)C(c2ccc(C(F)(F)F)cc2)CC(=O)N1 (stereo not drawn) [GSK429286] | 2.7 nM
O=S(=O)(c1ccc(-c2ccnc3[nH]ccc23)cc1)N1CCCC1 [GSK846226] | 350 nM

System: T1, RSK4(Kin.Dom.2-C-terminal)
T1 construct: gene RPS6KA6

Compound | Kd
Fc1cc(Cl)ccc1Nc1ccnc2cc(I)ccc12 [GW551191] | 730 nM
Fc1cc(Cl)ccc1Nc1ccnc2cc(-c3ccc(CN4CCCCC4)o3)ccc12 [GW560116] | 670 nM
CS(=O)(=O)c1ccc(-c2c(-c3ncn[nH]3)sc(N3CCOCC3)c2C#N)cc1 | > 10000 nM

System: SLK

Compound | Kd
CN(C)CCN(C)C(=O)c1cc(-c2ccncc2)c(-c2ccc(Cl)c(O)c2)o1.Cl.Cl [SB-710397] | 3.6 µM
COc1cc2ncn(-c3cc(OCC4CCCO4)c(C(N)=O)s3)c2cc1OC (stereo not drawn) [GSK204607] | > 10 µM
Cc1ccccc1-n1cnc2c(N)ncnc21 [SKF-97510] | > 10 µM
